The list is not random: actives were taken first. Their share in the collection is about 22%.
Pf growth 48h: inhibits P. falciparum growth in the first generation, 48 h | 310,000 compounds, 5.9% hits | Potency, µM (titrated, usually from 28.7 µM), inactives show at the highest dose activity change, negative = inhibition, hits mostly inhibitors | P. falciparum luciferase growth in erythrocytes, 48 h; further: potency means the concentration at half of the fitted maximal effect; on the % scale 0 is the no-effect control and ±100 the full control effect
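Firefly luciferase activity from engineered P. falciparum reports growth; inhibitors lower the luminescent signal. Cultures contained 2% hematocrit erythrocytes at 0.1% final parasitemia.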
Cycloheximide cs: counter-screen hit for Shiga toxin inhibitors, cycloheximide | 300,000 compounds, 12% hits | AID 2314 | cell reporter, cycloheximide protein synthesis inhibition counterscreen | max response, %; in the data active means max response mostly above about 13%, no sharp cut-off; inactive means mostly below about 14%; further: read at 38.3 µM for the half of the compounds with a filed dose; 0% is about no effect
Shiga inhibitor: Shiga toxin inhibition; 290,000 compounds, 9.2% hits; inhibition, % at 38.7 µM; AID 2315; Vero cells, Shiga toxin protein synthesis inhibition reporter; in the data active means inhibition mostly above about 28%, no sharp cut-off; inactive means mostly below about 43%; further: 0% is about no effect
Pf growth 96h: P. falciparum growth inhibition at 96 hours; P. falciparum luciferase reporter growth, 96 h; Potency, µM (doses to about 28.7 µM), for the others: top-dose activity change, negative = inhibition, most hits filed as inhibitors; 320,000 compounds, 6.9% hits; further: potency means the concentration at half of the fitted maximal effect; on the % scale 0 is the no-effect control and ±100 the full control effect
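Cell-based qHTS: luciferase-tagged P. falciparum in erythrocytes (2% hematocrit, 0.05% parasitemia final) incubated with compounds for 96 hours, 37 C, 5% CO2; luciferase detection reagent then added and luminescence measured.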
LmPK inh: blocks Leishmania mexicana pyruvate kinase activity. 290,000 compounds, 0.37% hits. Q27686. purified LmPK, Kinase-Glo ATP luminescence, 1 h. Potency, µM (series often up to 57.5 µM), for the others: at the top dose activity change, negative = inhibition, actives largely listed as inhibitors; further: potency means the concentration at half of the fitted maximal effect; on the % scale 0 is the no-effect control and ±100 the full control effect
Target sequence (Q27686 whole entry, looked up): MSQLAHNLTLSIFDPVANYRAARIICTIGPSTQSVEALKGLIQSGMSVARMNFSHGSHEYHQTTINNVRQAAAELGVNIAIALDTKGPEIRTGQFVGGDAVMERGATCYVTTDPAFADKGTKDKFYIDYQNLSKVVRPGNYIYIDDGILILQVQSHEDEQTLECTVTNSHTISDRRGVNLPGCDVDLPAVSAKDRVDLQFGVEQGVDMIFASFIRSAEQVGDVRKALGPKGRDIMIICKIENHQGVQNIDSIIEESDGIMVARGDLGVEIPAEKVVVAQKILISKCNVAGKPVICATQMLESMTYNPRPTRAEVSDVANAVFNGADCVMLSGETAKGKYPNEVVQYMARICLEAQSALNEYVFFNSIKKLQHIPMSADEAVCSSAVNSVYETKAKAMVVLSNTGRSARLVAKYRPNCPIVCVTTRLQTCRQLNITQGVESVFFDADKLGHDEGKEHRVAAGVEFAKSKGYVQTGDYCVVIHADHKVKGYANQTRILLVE
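0.1 nM LmPK, 0.5 mM PEP, 0.1 mM ADP; 50 mM imidazole pH 7.2, 7 mM MgCl2, 50 mM KCl; 1 h RT. Kinase-Glo luminescence readout, normalized to no-enzyme (full inhibition) and uninhibited wells.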
* hit, by the source's call; ? = inconclusive; nt = no result shown; [ ] = another dose, or the depositor's remark. Unless noted, the call rests on the fitted dose curve; in most records, active means well fitted inhibition curve with a large enough effect; inconclusive means small, poorly fitted or top-dose-only effect, or another doubt; inactive means no such curve, though single readings can be large or run the other way.

SMILES	Pf growth 48h	Cycloheximide cs	Shiga inhibitor	Pf growth 96h	LmPK inh
O=C(C1=C[C@@H](c2ccc3c(c2)OCO3)C[C@@H](OCCCCO)O1)N1CCN(Cc2ccc3c(c2)OCO3)CC1	?	1.0	-7.8	10.4µM*	8.5%
CC(C)(C)c1ccc(S(=O)(=O)Nc2ccc(C(=O)N3CCCC3)cc2)cc1	?	9.4	-6.4	23.7%	1.6%
C/C(CCC(=O)OC[C@H]1O[C@H](C#Cc2ccccc2)C=C[C@@H]1Oc1ccc(C)cc1)=N\O[C@@H](C)CN1CCCCc2nc(C)c(C)cc21	14.7µM*	-1.0	50.3	4.15µM*	3.7%
Cc1ccc(S(=O)(=O)N(C)CC(=O)Nc2nc3ccccc3s2)cc1	-8.9%	15.6	27.3	6.57µM*	-6.2%
OC(CNC1Cc2ccccc2C1)COc1ccc(Cl)cc1 (stereo not given)	?	1.0	12.0	10.6%	3.9%
CCCOc1ccc(NC(=O)c2cc3cc(C)ccc3[nH]2)cc1	-10.2%	-0.3	-6.2	11.7µM*	-0.6%
CCOc1c(Cl)cc(CNCC(O)c2ccccc2)cc1OC (stereo not given)	4.15µM*	3.6	-11.3	31.2%	0.8%
CN1CCN(C(=O)/C=C\c2ccc(Cl)cc2)CC1	42.2%	-1.4	1.6	9.9%	2.7%
Cn1c(=O)oc2cc(S(=O)(=O)N3CCCC(C(=O)N4CC=C(c5ccccc5)CC4)C3)ccc21 (stereo not given)	nt	-4.6	-5.8	-1.7%	8.7%
CCCc1cc(=O)oc2cc(OC(C)C(=O)NCC3CCC(C(=O)O)CC3)ccc12 (stereo not given)	-13.3%	-1.6	7.4	?	2.4%
O=C(CCn1ccc2cc(S(=O)(=O)N3CCCC3)ccc21)NCc1cccc(F)c1	-19.0%	-3.4	10.6	-19.7%	-4.0%
C=CCc1ccc(OCCOCCOc2ccccc2[N+](=O)[O-])c(OC)c1	?	20.8	36.1	6.3%	1.9%
Cc1cc(C(=O)COc2ccc(-c3nnco3)cc2)c(C)n1Cc1ccccc1	?	17.4*	20.9	?	-0.2%
O=C(c1cc(COc2ccc(F)cc2Cl)on1)N1CCCCC1c1cccnc1 (stereo not given)	?	25.0*	37.8*	?	2.1%
COc1cc(/C=C/C(=O)OCC(=O)NCc2ccco2)ccc1O	?	nt	nt	5.2%	nt
CC1CCC2(CC1)NC(=O)N(CC(=O)N1CCN(c3ccccc3)CC1)C2=O (stereo not given)	-21.1%	nt	nt	?	nt
CCCc1nc2ccccc2n1CCOC	nt	16.2	26.0	-4.4%	-5.3%
Fc1ccc2c(c1)/C(=N/Nc1ccccn1)CCS2	?	29.7*	57.8*	-20.3%	2.2%
O=[N+]([O-])c1ccc(S(=O)(=O)N/N=C/c2cccs2)cc1	4.9%	19.8*	27.2*	6.4%	-2.1%
COc1cccc2cc(C(=O)c3ccc([N+](=O)[O-])cc3)oc12	25.2%	22.6*	22.3	14.7µM*	0.8%
CCCC1=Nc2cc(C(=O)NCCCOCC)ccc2Sc2ccccc21	?	-3.1	-33.8	13.1µM*	7.2%
Clc1ccc2c(c1)C(OC1CN3CCC1CC3)c1ccccc1CS2 (stereo not given)	?	-8.7	-18.0	?	-2.5%
CN(C)c1ccc(/C=C/C(=O)c2ccc3c(c2)OCO3)cc1	149.8%	nt	nt	120.6%	nt
CNC(=O)COC(=O)c1cc2c(s1)CCCC2	14.4%	23.7*	46.8	25.6%	2.4%
Brc1ccc(-c2nc(-c3ccncc3)no2)o1	113.9%	24.0*	63.8*	?	-2.3%
SMILES	Pf growth 48h	Cycloheximide cs	Shiga inhibitor	Pf growth 96h	LmPK inh
COC(=O)CN(C)C(=O)c1ccc2nc(Cc3cccc(Cl)c3)oc2c1	-0.1%	50.8*	nt	?	-1.1%
c1ccn2c(c1)nc1c2nc2ccccn21	73.3%	6.8	27.7	?	-17.0%
CCn1c(SCC(=O)N2CCN(C(=O)c3ccco3)CC2)nnc1C(C)C	41.2%	-0.6	-13.3	?	6.6%
CC1CCN(c2nc3c(c(=O)[nH]c(=O)n3C)n2CC(C)CSc2nnnn2-c2ccccc2)CC1 (stereo not given)	?	-2.1	-13.4	?	2.1%
CC(=O)Oc1ccccc1/C=C/c1ccc2ccccc2[n+]1C	?	42.8*	107.4*	191.8%	-1.8%
Cc1cc(/C=c2/sc3nc4ccccc4n3c2=O)c(C)n1-c1ccccn1	59.3%	67.2*	27.1	-9.0%	-11.9%
CCn1ncc(CN2CCCC(C(=O)c3cccc(OC(C)C)c3)C2)c1C (stereo not given)	?	0.2	1.7	-13.5%	6.1%
Cc1nn(Cc2c(F)c(F)c(F)c(F)c2F)c(C)c1NC(=O)c1nn(C)c(C)c1Br	-8.2%	-2.0	4.6	-0.5%	-0.5%
Cn1c(CCNC(=O)c2ccco2)nc2ccccc21	26.4%	nt	nt	?	nt
CCCCn1nnnc1NCc1ccc(OC)c(OC)c1OC	33.3%	-3.9	-13.7	-5.6%	-2.3%
COc1cccc(CSc2nccn2C)c1	10.0%	12.7	3.6	-26.1%	0.8%
Cc1cc(-n2c(C)cc(C(=O)CN3C(=O)NC4(CCCCC4C)C3=O)c2C)no1 (stereo not given)	2.33µM*	-1.3	9.4	-6.1%	-0.3%
COc1cc2ccccc2cc1C(=O)NNC(=O)c1ccccc1O	?	-2.6	7.1	?	-8.0%
CC(C)C(=O)Nc1ccc(NC(=O)c2cccc3c(Br)cccc23)cc1	14.9%	-1.7	-5.4	19.7%	-1.4%
Cc1ccc(C2(c3ccc(C)cc3)CC2C(=O)Nc2ccc([N+](=O)[O-])cc2O)cc1 (stereo not given)	0.828µM*	-4.4	-12.6	0.657µM*	-1.6%
COc1ccc(N/C=C/C(=O)c2ccc(Cl)cc2)cc1	266.4%	63.2*	69.2*	4.3%	-7.7%
CC(C)SCCCCOc1ccc2ccccc2c1	89.5%	39.0*	32.8	?	-7.1%
N#Cc1nc(-c2ccco2)oc1N1CCc2ccccc2C1	-2.2%	25.3*	90.5*	34.9%	-0.8%
Cc1ccc(CSc2ncnc3c2cnn3-c2ccccc2)cc1	54.0%	0.7	-12.4	23.1%	-4.6%
CC(C)[C@H](NC(=O)c1ccco1)C(=O)NCc1ccccc1	-0.7%	3.0	2.1	4.4%	-3.3%
CCN(CC)S(=O)(=O)c1ccc(N2CCN(C)CC2)c(NC(=O)COc2ccc(F)cc2Cl)c1	10.4µM*	nt	nt	?	nt
N#Cc1c(-c2ccccc2)ccn(Cc2cccc(Cl)c2)c1=O	?	7.6	8.7	13.1µM*	0.4%
CC(NC(=O)c1ccccc1)C(=O)OCC(=O)c1c(N)n(C)c(=O)n(C)c1=O (stereo not given)	?	nt	nt	-24.7%	nt
COc1ccc(/C=C(\C#N)C(=O)C(C)(C)n2cncn2)cc1	28.8%	-0.6	-10.7	3.7µM*	1.8%

Bioassay records: PubChem BioAssay, National Center for Advancing Translational Sciences (NCATS)
